These substances were tested against CCT7 (UniProt Q99832) (assay: cross-linking mass spectrometry). Conditions: TSTO, in cells.
Sequence of CCT7 (Q99832 whole entry): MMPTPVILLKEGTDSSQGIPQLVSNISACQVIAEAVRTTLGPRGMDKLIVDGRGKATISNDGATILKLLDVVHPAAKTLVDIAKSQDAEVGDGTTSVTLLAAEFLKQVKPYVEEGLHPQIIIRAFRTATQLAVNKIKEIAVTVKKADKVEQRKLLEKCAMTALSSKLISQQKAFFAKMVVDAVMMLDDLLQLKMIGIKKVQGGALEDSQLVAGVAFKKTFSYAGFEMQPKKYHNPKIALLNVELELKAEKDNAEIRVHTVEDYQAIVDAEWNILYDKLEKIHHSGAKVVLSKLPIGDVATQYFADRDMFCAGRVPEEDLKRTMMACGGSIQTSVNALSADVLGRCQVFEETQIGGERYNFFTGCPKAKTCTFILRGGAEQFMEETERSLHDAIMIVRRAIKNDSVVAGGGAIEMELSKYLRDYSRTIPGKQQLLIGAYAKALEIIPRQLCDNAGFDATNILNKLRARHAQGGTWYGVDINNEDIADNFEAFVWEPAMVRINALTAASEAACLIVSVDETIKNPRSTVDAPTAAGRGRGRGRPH
Sequence of CCT5, P48643 (P48643 whole entry): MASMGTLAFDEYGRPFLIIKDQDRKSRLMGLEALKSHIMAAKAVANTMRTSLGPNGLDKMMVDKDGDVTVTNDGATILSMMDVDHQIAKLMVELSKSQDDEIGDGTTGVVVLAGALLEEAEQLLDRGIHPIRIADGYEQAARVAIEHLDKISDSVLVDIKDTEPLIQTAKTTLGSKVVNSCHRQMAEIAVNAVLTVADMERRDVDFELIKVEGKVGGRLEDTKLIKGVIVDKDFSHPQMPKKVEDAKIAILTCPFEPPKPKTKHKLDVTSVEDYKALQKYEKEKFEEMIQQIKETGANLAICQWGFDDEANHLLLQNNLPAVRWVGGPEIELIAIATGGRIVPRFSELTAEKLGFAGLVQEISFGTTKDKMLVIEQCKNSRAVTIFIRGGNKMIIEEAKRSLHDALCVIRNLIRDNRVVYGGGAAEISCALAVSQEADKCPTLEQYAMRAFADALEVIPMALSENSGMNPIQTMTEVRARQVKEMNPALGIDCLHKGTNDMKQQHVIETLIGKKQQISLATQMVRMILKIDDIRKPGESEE
Sequence of VBP1, P61758 (P61758 whole entry): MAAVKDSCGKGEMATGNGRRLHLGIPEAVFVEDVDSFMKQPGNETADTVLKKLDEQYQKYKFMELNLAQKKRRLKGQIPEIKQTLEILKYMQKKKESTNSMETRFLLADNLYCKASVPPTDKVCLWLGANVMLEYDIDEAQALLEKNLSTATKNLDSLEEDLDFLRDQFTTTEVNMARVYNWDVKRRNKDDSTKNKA
Sequence of CCT2, P78371 (P78371 whole entry): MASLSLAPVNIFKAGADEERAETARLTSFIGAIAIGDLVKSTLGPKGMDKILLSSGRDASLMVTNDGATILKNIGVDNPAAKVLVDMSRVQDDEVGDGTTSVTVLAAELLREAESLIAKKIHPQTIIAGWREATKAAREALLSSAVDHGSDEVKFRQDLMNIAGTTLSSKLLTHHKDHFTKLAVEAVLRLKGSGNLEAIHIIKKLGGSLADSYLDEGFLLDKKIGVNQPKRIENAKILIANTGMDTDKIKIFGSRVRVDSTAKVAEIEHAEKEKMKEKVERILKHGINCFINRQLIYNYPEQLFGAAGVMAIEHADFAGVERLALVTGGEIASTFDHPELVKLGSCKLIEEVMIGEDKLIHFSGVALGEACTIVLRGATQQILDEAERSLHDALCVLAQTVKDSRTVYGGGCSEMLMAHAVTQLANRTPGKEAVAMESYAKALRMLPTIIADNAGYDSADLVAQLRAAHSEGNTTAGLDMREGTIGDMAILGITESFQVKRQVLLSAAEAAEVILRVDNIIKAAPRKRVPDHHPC
Sequence of CCT8, P50990 (P50990 whole entry): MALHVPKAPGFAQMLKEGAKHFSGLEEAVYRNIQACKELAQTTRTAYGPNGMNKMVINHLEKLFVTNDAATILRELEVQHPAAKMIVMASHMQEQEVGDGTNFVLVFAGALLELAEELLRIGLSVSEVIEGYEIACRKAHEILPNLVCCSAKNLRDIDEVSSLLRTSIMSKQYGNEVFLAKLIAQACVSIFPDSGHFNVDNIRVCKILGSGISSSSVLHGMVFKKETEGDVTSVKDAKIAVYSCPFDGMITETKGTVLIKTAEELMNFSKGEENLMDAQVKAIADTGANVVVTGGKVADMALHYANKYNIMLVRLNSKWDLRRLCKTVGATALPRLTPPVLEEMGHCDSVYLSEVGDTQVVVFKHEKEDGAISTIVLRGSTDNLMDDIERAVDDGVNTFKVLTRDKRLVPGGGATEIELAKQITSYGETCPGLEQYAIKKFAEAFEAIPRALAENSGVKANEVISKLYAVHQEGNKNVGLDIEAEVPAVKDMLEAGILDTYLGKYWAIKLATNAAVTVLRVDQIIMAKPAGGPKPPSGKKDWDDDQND
With VBP1, P61758 the cross-linked residues was “K189 - K292”.
With CCT5, P48643 the cross-linked residues was “K232 - K250”.
In the case of CCT2, P78371, the cross-linked residues is reported as “K248 - K250”.
With CCT8, P50990 the cross-linked residues was “K270 - K280”.

Reference: paper PMC12215968
